This is a sample that favours compounds with a hit; in the whole collection about 4% have one here.
HIF-2a inh – blocks HIF-2a reporter activity; 786-0 RCC cells HIF-2a reporter, luciferase luminescence, overnight; AID 624352; 360,000 tested, 0.72% active; inhibition, % at 18.8 µM;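 active means inhibition of the luminescence signal of 40% or more relative to plate controls, in a single-dose primary screen at 18.75 µM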
Peg3 prom inh – Peg3 promoter activity inhibition; HeLa PEG-Prom luciferase reporter, luminescence, overnight; inhibition, % at 20 µM; 360,000 tested, 1.7% active; AID 588405;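 active means inhibition of at least 50% at 20 µM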
TROY signal inh – blocks TROY-dependent signaling in reporter cells; Q293 LMP1-TROYcd NF-kB luciferase reporter, 4 h; inhibition, % at 10 µM; 360,000 tested, 0.98% active;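 active means compounds whose plate-normalised and pattern-corrected inhibition of the luciferase reporter signal at the single screening dose is 50% or more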
TWEAK Fn14 block – TWEAK-Fn14 signaling inhibition; TWEAK-stimulated Fn14 reporter cells, luciferase luminescence, 8 h; inhibition, % at 10 µM; 360,000 tested, 2% active; in the data active means inhibition above about 50%
CF NFkB inh – cystic fibrosis NF-kB activation inhibition; inhibition, % at 5 µM; AID 588850; 360,000 tested, 0.86% active; KKLEB NF-kB-GFP reporter, PAF-induced, GFP fluorescence overnight;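 active means at least 50% inhibition at 5 µM, scaled per plate between neutral and stimulator controls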;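 further: PAF is a Pseudomonas aeruginosa culture filtrate used as stimulus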
KKLEB tox – counter-screen for CF NF-kB inhibitors: cytotoxicity | activity change (cytotoxicity), % at 5 µM | 360,000 tested, 0.36% active | KKLEB CF airway cells viability, ATPlite luminescence, overnight; active compounds read low; cells stimulated with P. aeruginosa culture filtrate;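 active means corrected activity change at or below -50% at 5 µM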
Numbers stand for hits.

What do the screens show for `N#CCCN(C(=S)NC(=O)c1cccs1)c1ccccc1F`?
HIF-2a inh: inactive; Peg3 prom inh: inactive; TROY signal inh: inactive; TWEAK Fn14 block: inactive; CF NFkB inh: inactive; KKLEB tox: inactive

How did Cn1nc(C(C)(C)C)cc1C(=O)N1CCCCC1c1cc(C(=O)NCc2cccnc2)no1 (centres undefined) do in these assays?
HIF-2a inh: inactive; Peg3 prom inh: inactive; TROY signal inh: inactive; TWEAK Fn14 block: inactive; CF NFkB inh: inactive; KKLEB tox: inactive

How did CCCN(CCC)C(=O)c1cc2c(=O)n3cccc(C)c3nc2s1 do in these assays?
HIF-2a inh: inactive; Peg3 prom inh: inactive; TROY signal inh: inactive; TWEAK Fn14 block: inactive; CF NFkB inh: inactive; KKLEB tox: inactive

Results for CN(C)c1ccc2nc3ccc(=[N+](C)C)cc-3sc2c1 ?
HIF-2a inh: inactive; Peg3 prom inh: inactive; TROY signal inh: inactive; TWEAK Fn14 block: inactive; CF NFkB inh: 79; KKLEB tox: inactive

Results for C/C(=N\NC(=O)c1ccc(-c2ccccc2)cc1)C1C(=O)c2ccccc2C1=O ?
HIF-2a inh: inactive; Peg3 prom inh: inactive; TROY signal inh: 56; TWEAK Fn14 block: inactive; CF NFkB inh: inactive; KKLEB tox: inactive

What do the screens show for `CN(CC(=O)Nc1ccccc1C(=O)NC1CC1)Cc1ccc(N(C)C)cc1`?
HIF-2a inh: inactive; Peg3 prom inh: inactive; TROY signal inh: inactive; TWEAK Fn14 block: inactive; CF NFkB inh: inactive; KKLEB tox: inactive

What do the screens show for `O=S(=O)(c1ccc(Cl)cc1)c1cnc2ccccc2n1`?
HIF-2a inh: inactive; Peg3 prom inh: inactive; TROY signal inh: inactive; TWEAK Fn14 block: 59; CF NFkB inh: inactive; KKLEB tox: inactive

Results for Cc1ccc(NCc2nc3ccccc3n2C)cc1 ?
HIF-2a inh: inactive; Peg3 prom inh: inactive; TROY signal inh: inactive; TWEAK Fn14 block: 65.8; CF NFkB inh: inactive; KKLEB tox: inactive

Results for CCOC(=O)c1c2c(n(Cc3ccccc3)c1C)C(=O)C(=O)c1ccccc1-2 ?
HIF-2a inh: 89.3; Peg3 prom inh: 93.4; TROY signal inh: 64.9; TWEAK Fn14 block: 104.5; CF NFkB inh: 61.3; KKLEB tox: -75.3

What do the screens show for `Cc1ccc(CNC(=O)C2CCC(=O)N(C3CC3)C2)cc1` (centres undefined)?
HIF-2a inh: inactive; Peg3 prom inh: inactive; TROY signal inh: inactive; TWEAK Fn14 block: inactive; CF NFkB inh: inactive; KKLEB tox: inactive

How did CN(C)CCCN(C(=O)c1ccco1)c1nc2ccc(Cl)cc2s1 do in these assays?
HIF-2a inh: inactive; Peg3 prom inh: inactive; TROY signal inh: inactive; TWEAK Fn14 block: inactive; CF NFkB inh: inactive; KKLEB tox: inactive

What do the screens show for `Cc1ccc2c(c1)/C(=C/c1ccccc1)C(=O)N2`?
HIF-2a inh: inactive; Peg3 prom inh: inactive; TROY signal inh: inactive; TWEAK Fn14 block: inactive; CF NFkB inh: inactive; KKLEB tox: inactive

What do the screens show for `O=C1/C(=C\c2cccnc2)SC(=S)N1C1CCS(=O)(=O)C1` (centres undefined)?
HIF-2a inh: inactive; Peg3 prom inh: inactive; TROY signal inh: inactive; TWEAK Fn14 block: 71; CF NFkB inh: 66; KKLEB tox: inactive

How did Cc1ccccc1C(=O)Oc1cccc(Nc2ncnc3ccccc23)c1 do in these assays?
HIF-2a inh: inactive; Peg3 prom inh: inactive; TROY signal inh: 51; TWEAK Fn14 block: 53; CF NFkB inh: inactive; KKLEB tox: inactive

What do the screens show for `CCc1ccc(NC(=O)C(C)Sc2nnc(CN3CCCC3)o2)cc1` (centres undefined)?
HIF-2a inh: inactive; Peg3 prom inh: inactive; TROY signal inh: inactive; TWEAK Fn14 block: inactive; CF NFkB inh: inactive; KKLEB tox: inactive

What do the screens show for `CC(C)C[C@H]1CN(CCCC[C@@H]2CNC(=O)C(=O)N2CC2CCCCC2)C(=O)C(=O)N1CC1CCCCC1`?
HIF-2a inh: inactive; TROY signal inh: inactive; TWEAK Fn14 block: inactive

How did CN(c1ccccc1)S(=O)(=O)c1cccc(C(=O)OCC(=O)Nc2ccc(C(N)=O)cc2)c1 do in these assays?
HIF-2a inh: inactive; Peg3 prom inh: inactive; TROY signal inh: inactive; TWEAK Fn14 block: inactive; CF NFkB inh: inactive; KKLEB tox: inactive

Results for CN(C)c1nc(-c2ccccn2)nnc1-c1ccccc1 ?
HIF-2a inh: inactive; Peg3 prom inh: 53; TROY signal inh: inactive; TWEAK Fn14 block: inactive; CF NFkB inh: inactive; KKLEB tox: inactive

Results for CCOc1ccccc1NC(=O)C1CCC(=O)N1S(=O)(=O)c1ccc(C)cc1 (centres undefined) ?
HIF-2a inh: inactive; Peg3 prom inh: inactive; TROY signal inh: inactive; TWEAK Fn14 block: inactive; CF NFkB inh: inactive; KKLEB tox: inactive

Results for O=C1N=C(N2CCCC2)S/C1=C\C=C\c1ccccc1 ?
HIF-2a inh: inactive; Peg3 prom inh: inactive; TROY signal inh: 72; TWEAK Fn14 block: 77; CF NFkB inh: inactive; KKLEB tox: inactive

What do the screens show for `CCOC(=O)CSc1nnc(NC(=O)c2ccc3c(c2)OCO3)s1`?
HIF-2a inh: 54; Peg3 prom inh: inactive; TROY signal inh: inactive; TWEAK Fn14 block: inactive; CF NFkB inh: inactive; KKLEB tox: inactive

How did CC[C@]12c3[nH]c4ccccc4c3CCN1C(=O)C(CC(=O)NCc1cccc(C(F)(F)F)c1)C[C@@H]2C(=O)N1CCN(C(=O)C2CC2)CC1 (some centres undefined) do in these assays?
HIF-2a inh: inactive; Peg3 prom inh: inactive; TROY signal inh: inactive; TWEAK Fn14 block: inactive; CF NFkB inh: inactive; KKLEB tox: inactive

How did CCOc1cc(CNCCO)cc(Br)c1OCc1ccc(Cl)cc1 do in these assays?
HIF-2a inh: inactive; Peg3 prom inh: 101; TROY signal inh: inactive; TWEAK Fn14 block: inactive; CF NFkB inh: inactive; KKLEB tox: inactive

How did CCOc1ccc(N=Cc2c(O)c3ccccc3oc2=O)cc1 do in these assays?
HIF-2a inh: inactive; Peg3 prom inh: inactive; TROY signal inh: inactive; TWEAK Fn14 block: inactive; CF NFkB inh: inactive; KKLEB tox: inactive

Results for CCOC(=O)c1c(C)[nH]c(C(=O)COC(=O)CCSc2ccccc2)c1C ?
HIF-2a inh: inactive; Peg3 prom inh: inactive; TROY signal inh: inactive; TWEAK Fn14 block: inactive; CF NFkB inh: inactive; KKLEB tox: inactive

What do the screens show for `Nc1c(C(=O)NCc2ccco2)c2nc3ccccc3nc2n1CCc1ccc(F)cc1`?
HIF-2a inh: inactive; Peg3 prom inh: inactive; TROY signal inh: 64; TWEAK Fn14 block: inactive; CF NFkB inh: inactive; KKLEB tox: inactive

How did COc1ccccc1NC(=O)Nc1nc(C(N)CC(C)C)cs1 (centres undefined) do in these assays?
HIF-2a inh: inactive; Peg3 prom inh: 61; TROY signal inh: inactive; TWEAK Fn14 block: inactive; CF NFkB inh: inactive; KKLEB tox: inactive

What do the screens show for `C[C@@]12C(=O)Nc3cc(F)ccc3C(=O)N1[C@H]1c3cc(Br)ccc3OC[C@@H]1[C@@H]2c1ccccc1`?
HIF-2a inh: inactive; Peg3 prom inh: 54; TROY signal inh: inactive; TWEAK Fn14 block: inactive; CF NFkB inh: inactive; KKLEB tox: inactive

Results for CCCCn1c(N)c(N(C(=O)CSc2nncn2-c2ccccc2)C2CCCC2)c(=O)[nH]c1=O ?
HIF-2a inh: inactive; Peg3 prom inh: inactive; TROY signal inh: inactive; TWEAK Fn14 block: inactive; CF NFkB inh: inactive; KKLEB tox: inactive

How did CS(=O)(=O)N(CC(=O)N1CCN(c2cccc(Cl)c2)CC1)C1CCCCC1 do in these assays?
HIF-2a inh: inactive; Peg3 prom inh: inactive; TROY signal inh: inactive; TWEAK Fn14 block: 66.8; CF NFkB inh: inactive; KKLEB tox: inactive

What do the screens show for `O=C(C[n+]1cc(Br)cc2ccccc21)c1ccc(Br)cc1`?
HIF-2a inh: inactive; Peg3 prom inh: inactive; TROY signal inh: inactive; TWEAK Fn14 block: inactive; CF NFkB inh: inactive; KKLEB tox: inactive
